About 79,000 compounds went through this panel and 15% of them were active in at least one assay; those are over-represented in the sample as a whole. Calls of active or inactive are those of the source. Rule as the data show it: active = growth inhibition above about 70%; inactive = the rest.
How the values were obtained:
[1] = NCI Yeast Anticancer Drug Screen. Data for the rad52 strain (AID 147);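 also: 0% = growth of vehicle-treated control cultures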; settings: S. cerevisiae rad52 mutant growth inhibition, hits give high values
Method in brief: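 Screen used a yeast mutant impaired in DNA repair. After compound exposure, growth was measured. Values reflect inhibition compared with vehicle-treated cells.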

[2] = NCI Yeast Anticancer Drug Screen. Data for the wt1 strain (AID 149);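 also: 0% = growth of vehicle-treated wt1 cultures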; settings: S. cerevisiae wt1 strain (SPY 50644) growth inhibition, hits give high values
Method in brief: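 Growth inhibition read against vehicle controls after compound exposure of the wt1 yeast strain.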

[3] = NCI Yeast Anticancer Drug Screen. Data for the rad50EPP+ strain (AID 151);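 also: 0% = growth of vehicle-treated control cultures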; settings: S. cerevisiae rad50 mutant strain, hits give high values
Method in brief: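 Exposing the rad50EPP+ strain to each compound, growth was compared with vehicle-only cultures to give inhibition.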

[4] = NCI Yeast Anticancer Drug Screen. Data for the mgt1 strain (AID 153); settings: S. cerevisiae mgt1 mutant growth inhibition, hits give high values
Method in brief: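 Genetically defined yeast (mgt1) treated with compound; inhibition of growth expressed against vehicle-treated controls.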

[5] = NCI Yeast Anticancer Drug Screen. Data for the mec2-1 strain (AID 157); settings: S. cerevisiae mec2-1 strain, hits give high values
Method in brief: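 Readout is yeast growth inhibition, normalised to vehicle-treated controls, in the mec2-1 strain exposed to compound.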

[6] = NCI Yeast Anticancer Drug Screen. Data for the rad14 strain (AID 159);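 also: 0% = growth of vehicle-treated control cultures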; settings: S. cerevisiae rad14 strain growth inhibition, hits give high values
Method in brief: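 Growth inhibition vs vehicle controls; genetically altered yeast strain (DNA damage repair defect) treated with test compounds.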

[7] = NCI Yeast Anticancer Drug Screen. Data for the cln2 rad14 strain (AID 165);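 also: 0% = growth equal to vehicle treated cultures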; settings: S. cerevisiae cln2 rad14 strain, hits give high values
Method in brief: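 Relative to vehicle controls, growth inhibition of compound-treated cln2 rad14 yeast was recorded.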

[8] = NCI Yeast Anticancer Drug Screen. Data for the bub3 strain (AID 167); settings: S. cerevisiae bub3 mutant strain, hits give high values
Method in brief: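 Readout: yeast growth inhibition, expressed relative to vehicle-only wells. The test organism is a mutant strain from a panel with lesions in DNA repair or checkpoint genes.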

[9] = NCI Yeast Anticancer Drug Screen. Data for the wt2 strain (AID 169);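 also: 0% = growth of vehicle-treated yeast cultures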; settings: S. cerevisiae wt2 strain growth inhibition, hits give high values
Method in brief: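 Values express reduction in yeast growth under compound treatment, referenced to vehicle-treated cells.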

[10] = NCI Yeast Anticancer Drug Screen. Data for the mlh1 strain (AID 171);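 also: 0% = growth of vehicle-treated control cultures of the same strain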; settings: S. cerevisiae mlh1 strain growth inhibition, hits give high values
Method in brief: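 Steps: expose the defined-mutant yeast strain to compound; expose a parallel culture to vehicle; measure growth; express compound effect as inhibition relative to the vehicle culture.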

[11] = NCI Yeast Anticancer Drug Screen. Data for the sgs1 strain (AID 173);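 also: 0% = growth of vehicle-only control cultures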; settings: S. cerevisiae sgs1 mutant, hits give high values
Method in brief: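 Treat defined-mutant yeast with compound; measure growth; calculate inhibition relative to vehicle-treated cells.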

[12] = NCI Yeast Anticancer Drug Screen. Data for the mlh1 rad18 strain (AID 175); settings: S. cerevisiae mlh1 rad18 strain growth inhibition, hits give high values
Method in brief: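 Test agents were incubated with a yeast strain of defined genotype (DNA damage repair defect). Inhibition of growth was derived by comparison with vehicle-exposed cultures.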

[13] = NCI Yeast Anticancer Drug Screen. Data for the rad18 strain (AID 177); settings: S. cerevisiae rad18 mutant growth inhibition, hits give high values
Method in brief: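 A genetically defined yeast mutant impaired in DNA damage repair was treated with test compounds, then its growth was measured against cultures receiving vehicle alone.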

[14] = at 5.0 µM (retest, dose inferred, filed as 0.5)
[15] = at 50.0 µM (retest, dose inferred, filed as 5.0)

Measured: growth inhibition

NC(N)=N/N=C/c1cc(Cl)cc(Cl)c1O
active: [1]; at 100.0 µM 98% | [2]; at 100.0 µM 95% | [3]; at 100.0 µM 74% | [4]; at 33.0 µM 88% | [4]; at 100.0 µM 99% | [5]; [14] 73% | [5]; [15] 96% | [5]; at 100.0 µM 98% | [6]; at 33.0 µM 72% | [6]; at 100.0 µM 98% | [7]; [15] 93% | [8]; [15] 96% | [8]; at 100.0 µM 97% | [9]; at 100.0 µM 97% | [10]; at 100.0 µM 98% | [11]; at 100.0 µM 98% | [12]; [15] 97% | [13]; at 100.0 µM 95%
inactive: [1]; at 1.2 µM 5% | [1]; at 3.7 µM 4% | [1]; at 11.0 µM 21% | [1]; at 33.0 µM 51% | [2]; at 1.2 µM -14% | [2]; at 3.7 µM -19% | [2]; at 11.0 µM -29% | [2]; at 33.0 µM 1% | [3]; at 1.2 µM 19% | [3]; at 3.7 µM 49% | [3]; at 11.0 µM 50% | [3]; at 33.0 µM 60% | [4]; at 1.2 µM 18% | [4]; at 3.7 µM 17% | [4]; at 11.0 µM 33% | [5]; at 1.2 µM -29% | [5]; at 3.7 µM -18% | [5]; at 11.0 µM -21% | [5]; at 33.0 µM 23% | [5]; at 50.0 µM 61.9% | [6]; at 1.2 µM -8% | [6]; at 3.7 µM 1% | [6]; at 11.0 µM 12% | [7]; [14] 54% | [8]; at 1.2 µM -7% | [8]; at 3.7 µM -6% | [8]; [14] 46% | [8]; at 11.0 µM 4% | [8]; at 33.0 µM 49% | [9]; at 1.2 µM -49% | [9]; at 3.7 µM -40% | [9]; at 11.0 µM -30% | [9]; at 33.0 µM 30% | [10]; at 1.2 µM 12% | [10]; at 3.7 µM 9% | [10]; at 11.0 µM 21% | [10]; at 33.0 µM 68% | [11]; at 1.2 µM -12% | [11]; at 3.7 µM -14% | [11]; at 11.0 µM -1% | [11]; at 33.0 µM 37% | [12]; [14] 55% | [12]; at 50.0 µM 58.2% | [13]; at 1.2 µM -8% | [13]; at 3.7 µM -11% | [13]; at 11.0 µM -6% | [13]; at 33.0 µM 49%

Source: PubChem BioAssay (NCI)
